Measured values reported in PubChem BioAssay (NCI).
About 83,000 compounds went through this panel and 20% of them were active in at least one assay; those are over-represented in the sample as a whole.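 Compound tested at a single concentration for 48 hours in 96-well plates; a percent growth value below 10 was scored as active.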 Values without a mark were called inactive. The source made the active and inactive calls.

System: COLO 205 colon
Assay: NCI-60 one-dose screen, 48 h (100 = growth as untreated, 0 = no growth, -100 = all killed)
Conditions: 10 µM unless noted

| Structure (SMILES) | growth |
| --- | --- |
| Clc1ccc2oc3c(NCCCN4CCOCC4)c4ccccc4nc3c2c1 | 13.2% |
| CN(C)c1ccc(/C=C2\Cc3c(F)ccc(Br)c3C2=O)cc1 | 98.1% |
| O=C(N/N=C/c1ccc([N+](=O)[O-])s1)c1[nH]c2ccc(Br)cc2c1-c1ccccc1 | -55.5% (active) |
| CC(O)C(NC(=O)C1CCCN1C(=O)CNC(=O)C1CC(=O)NCC(=O)NC(Cc2c[nH]c3ccccc23)C(=O)NC(Cc2ccc(O)cc2)C(=O)NCC(=O)NC(CO)C(=O)NC(CCC(N)=O)C(=O)NC(Cc2c[nH]c3ccccc23)C(=O)N1)C(=O)NCC(=O)NC(CCC(N)=O)C(=O)NC(CCCNC(=N)N)C(=O)NC(CC(=O)O)C(=O)O (stereo unspecified) | 109% |
| O=C(CN1CCOCC1)NNc1ncnc2ccccc12 | 102% |
| N#Cc1c(-c2ccc(Cl)cc2)nc(SCc2ccccc2)nc1N1CCNCC1 | -8% (active) |
| Cn1cc(-c2cc(N)n3nc(-c4cn(C)c5ccc(F)cc45)cc3n2)c2cc(F)ccc21 | 115% |
| CS(=O)(=O)c1ccc(-c2nc3ccccn3c2/C=N/Nc2nc(-c3ccc(Cl)cc3)cs2)cc1 | 112% |
| O=c1/c(=C\c2ccc(-c3ccccc3)o2)sc2nc(-c3ccccc3)nn12 | 117% |
| Cc1nc(-c2cc3ccccc3oc2=O)ccc1C(=O)/C=C/c1ccccn1 | 94.7% |
| Nc1c(C(=O)Nc2ccc(C(F)(F)F)cc2)sc2nc(-c3cnccn3)cc(-c3cccs3)c12 | 104% |
| O=C1Nc2cc(Cl)ccc2/C1=C\c1ccc(OCc2ccc(Br)cc2F)cc1 | 12.4% |
| C=CCSc1ccc2c(c1)C(N1CCNCC1)=Nc1ccccc1O2 | 7.69% [8.25 µM] (active) |
| COc1ccc(NC2=CC(=O)C(C)=C(C)C2=O)cc1 | 107% |
| CS(=O)(=O)c1ccc(-c2nc3ccccn3c2-c2nc3ccc([N+](=O)[O-])cc3[nH]2)cc1 | 103% |
| CCOC(=O)c1c(Nc2ccccc2)nn2c(-c3ccco3)c(C#N)cnc12 | 98.6% |
| COc1ccc(NC(=O)c2sc3nc(-c4cnccn4)cc(-c4cccs4)c3c2N)cc1 | 64.7% |
| CC(=O)c1ccc(Nc2nc(SC(C)C)nc(-c3ccccc3)c2C#N)cc1 | 114% |
| COc1ccc(N/N=C/c2c(-c3ccc(S(C)(=O)=O)cc3)nc3ccccn23)cc1 | 55.1% |

| Structure (SMILES) | growth |
| --- | --- |
| O=C1C2=C(C(=O)c3c(O)cccc31)C(c1ccco1)c1sc(=O)[nH]c1S2 (stereo unspecified) | -89.4% (active) |
| COc1ccc(/C=C2\SC(=Nc3cc(C)on3)NC2=O)cc1 | 103% |
| COc1ccc(-c2nc3ccc(-c4nnc(SCC(=O)Nc5ccc(C(=O)/C=C/c6ccccc6)cc5)o4)cc3[nH]2)cc1OC | 115% |
| O=C(CSc1nnc(-c2ccc3nc(-c4ccc(Cl)cc4)[nH]c3c2)o1)Nc1ccc(C(=O)/C=C/c2ccc(Cl)cc2)cc1 | 118% |
| OC1CCN(CCCOc2c3ccccc3nc3c2oc2ccccc23)CC1 | -63.8% (active) |
| Nc1cc(-c2c[nH]c3ccccc23)nc2cc(-c3c[nH]c4ccccc34)nn12 | 49.4% |
| N[C@@H](Cc1cn(-c2c3ccccc3nc3ccccc23)nn1)C(=O)O | 109% |
| CCN1CCN(S(=O)(=O)c2oc(-c3ccc(Cl)cc3)nc2C#N)CC1 | 65.5% |
| OC1CCc2c(-c3ccc4ncnc(N5CCc6cc(F)c(Cl)cc65)c4c3)cncc21 (stereo unspecified) | 82.3% |
| O=C(N/N=C/c1ccc([N+](=O)[O-])o1)c1[nH]c2ccc(Br)cc2c1-c1ccccc1 | 5.51% (active) |
| N#Cc1ccc(C(=O)CSc2nc(Nc3ccc(S(N)(=O)=O)cc3)c3ccccc3n2)cc1 | 117% |
| COc1cc(/C=C/C(=O)c2cc(OC)c(OC)c(OC)c2)ccc1Oc1nc(NCCO)nc(N2CCOCC2)n1 | 3.69% (active) |
| NC(=O)c1c(NC(=O)c2ccc(C3CCCCC3)cc2)sc2c1CCC(=O)C2 | -36.1% (active) |
| COc1cc2nc(-c3ccc(C(F)(F)F)cc3)cc(OCCCNCC3CCCO3)c2cc1OC (stereo unspecified) | 23.3% |
| Nc1c(C(=O)c2ccc(Br)cc2)oc2nc(-c3cnccn3)cc(-c3cccs3)c12 | 118% |
| Cc1sc2c(c1C)c(=O)nc1c(-c3nc(-c4ccc(F)cc4)no3)n[nH]n12 | 119% |
| COc1cc(/C=C/C(=O)c2ccc(Cl)cc2)ccc1Oc1nc(NCCO)nc(N2CCOCC2)n1 | 116% |
| O=C(Oc1ccc2ccc(=O)oc2c1)c1ccc(Cl)cc1 | 114% |
| COc1cc(/C=C/C(=O)c2ccccc2)ccc1Oc1nc(NCCO)nc(N2CCOCC2)n1 | 116% |

System: DU-145 prostate
Assay: as above
Conditions: 10 µM unless noted

| Structure (SMILES) | growth |
| --- | --- |
| Clc1ccc2oc3c(NCCCN4CCOCC4)c4ccccc4nc3c2c1 | 16.8% |
| CN(C)c1ccc(/C=C2\Cc3c(F)ccc(Br)c3C2=O)cc1 | 97.5% |
| O=C(N/N=C/c1ccc([N+](=O)[O-])s1)c1[nH]c2ccc(Br)cc2c1-c1ccccc1 | 20.4% |
| CC(O)C(NC(=O)C1CCCN1C(=O)CNC(=O)C1CC(=O)NCC(=O)NC(Cc2c[nH]c3ccccc23)C(=O)NC(Cc2ccc(O)cc2)C(=O)NCC(=O)NC(CO)C(=O)NC(CCC(N)=O)C(=O)NC(Cc2c[nH]c3ccccc23)C(=O)N1)C(=O)NCC(=O)NC(CCC(N)=O)C(=O)NC(CCCNC(=N)N)C(=O)NC(CC(=O)O)C(=O)O (stereo unspecified) | 104% |
| O=C(CN1CCOCC1)NNc1ncnc2ccccc12 | 102% |
| N#Cc1c(-c2ccc(Cl)cc2)nc(SCc2ccccc2)nc1N1CCNCC1 | 63.8% |
| Cn1cc(-c2cc(N)n3nc(-c4cn(C)c5ccc(F)cc45)cc3n2)c2cc(F)ccc21 | 44.8% |
| CS(=O)(=O)c1ccc(-c2nc3ccccn3c2/C=N/Nc2nc(-c3ccc(Cl)cc3)cs2)cc1 | 106% |
| O=c1/c(=C\c2ccc(-c3ccccc3)o2)sc2nc(-c3ccccc3)nn12 | 107% |
| Cc1nc(-c2cc3ccccc3oc2=O)ccc1C(=O)/C=C/c1ccccn1 | 47.3% |
| Nc1c(C(=O)Nc2ccc(C(F)(F)F)cc2)sc2nc(-c3cnccn3)cc(-c3cccs3)c12 | 90.1% |
| O=C1Nc2cc(Cl)ccc2/C1=C\c1ccc(OCc2ccc(Br)cc2F)cc1 | -13.2% (active) |
| C=CCSc1ccc2c(c1)C(N1CCNCC1)=Nc1ccccc1O2 | 90.8% [8.25 µM] |
| COc1ccc(NC2=CC(=O)C(C)=C(C)C2=O)cc1 | 105% |
| CS(=O)(=O)c1ccc(-c2nc3ccccn3c2-c2nc3ccc([N+](=O)[O-])cc3[nH]2)cc1 | 99.8% |
| CCOC(=O)c1c(Nc2ccccc2)nn2c(-c3ccco3)c(C#N)cnc12 | 87.9% |
| COc1ccc(NC(=O)c2sc3nc(-c4cnccn4)cc(-c4cccs4)c3c2N)cc1 | 88.9% |
| CC(=O)c1ccc(Nc2nc(SC(C)C)nc(-c3ccccc3)c2C#N)cc1 | 91.2% |
| COc1ccc(N/N=C/c2c(-c3ccc(S(C)(=O)=O)cc3)nc3ccccn23)cc1 | 40.1% |

| Structure (SMILES) | growth |
| --- | --- |
| O=C1C2=C(C(=O)c3c(O)cccc31)C(c1ccco1)c1sc(=O)[nH]c1S2 (stereo unspecified) | -93.9% (active) |
| COc1ccc(/C=C2\SC(=Nc3cc(C)on3)NC2=O)cc1 | 109% |
| COc1ccc(-c2nc3ccc(-c4nnc(SCC(=O)Nc5ccc(C(=O)/C=C/c6ccccc6)cc5)o4)cc3[nH]2)cc1OC | 107% |
| O=C(CSc1nnc(-c2ccc3nc(-c4ccc(Cl)cc4)[nH]c3c2)o1)Nc1ccc(C(=O)/C=C/c2ccc(Cl)cc2)cc1 | 111% |
| OC1CCN(CCCOc2c3ccccc3nc3c2oc2ccccc23)CC1 | 1.33% (active) |
| Nc1cc(-c2c[nH]c3ccccc23)nc2cc(-c3c[nH]c4ccccc34)nn12 | 40.2% |
| N[C@@H](Cc1cn(-c2c3ccccc3nc3ccccc23)nn1)C(=O)O | 105% |
| CCN1CCN(S(=O)(=O)c2oc(-c3ccc(Cl)cc3)nc2C#N)CC1 | 81.7% |
| OC1CCc2c(-c3ccc4ncnc(N5CCc6cc(F)c(Cl)cc65)c4c3)cncc21 (stereo unspecified) | 35.8% |
| O=C(N/N=C/c1ccc([N+](=O)[O-])o1)c1[nH]c2ccc(Br)cc2c1-c1ccccc1 | 16.2% |
| N#Cc1ccc(C(=O)CSc2nc(Nc3ccc(S(N)(=O)=O)cc3)c3ccccc3n2)cc1 | 107% |
| COc1cc(/C=C/C(=O)c2cc(OC)c(OC)c(OC)c2)ccc1Oc1nc(NCCO)nc(N2CCOCC2)n1 | 12.6% |
| NC(=O)c1c(NC(=O)c2ccc(C3CCCCC3)cc2)sc2c1CCC(=O)C2 | 49.2% |
| COc1cc2nc(-c3ccc(C(F)(F)F)cc3)cc(OCCCNCC3CCCO3)c2cc1OC (stereo unspecified) | 36.7% |
| Nc1c(C(=O)c2ccc(Br)cc2)oc2nc(-c3cnccn3)cc(-c3cccs3)c12 | 107% |
| Cc1sc2c(c1C)c(=O)nc1c(-c3nc(-c4ccc(F)cc4)no3)n[nH]n12 | 109% |
| COc1cc(/C=C/C(=O)c2ccc(Cl)cc2)ccc1Oc1nc(NCCO)nc(N2CCOCC2)n1 | 107% |
| O=C(Oc1ccc2ccc(=O)oc2c1)c1ccc(Cl)cc1 | 108% |
| COc1cc(/C=C/C(=O)c2ccccc2)ccc1Oc1nc(NCCO)nc(N2CCOCC2)n1 | 104% |
